The results in this text go back to PubChem BioAssay (NCI).

“And” between values parts separate entries of the source, which are not always exact repeats. Equal values may be shown once. This is part of a sample that, as a whole, favours compounds with a hit. Of some 83,000 tested, about 20% had one in any assay.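 Results are percent growth after 48 hours of single-concentration exposure. 100 means growth as in untreated cells, lower positive values show inhibition; negative values down to -100 show cell death.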 The source made the active and inactive calls.

This experiment deals with CAKI-1 renal. In words: NCI-60 one-dose screen, 48 h (100 = growth as untreated, 0 = no growth, -100 = all killed). The following applies: 10 µM unless noted. The procedure: Growth inhibition of the CAKI-1 human tumor cell line is measured as a screen for anti-cancer activity. Cells are grown in 96 well plates and exposed to the test compound for 48 hours. Compounds are tested at a single concentration, which is 10^-5 M for most compounds. The reported endpoint is percent growth (GI% or GIPRCNT), where numbers from 0 - 100% represent growth inhibition, and numbers from -100% - 0 represent cell death. For example, a value of 40 represents 60% growth inhibition. A value of 0 means no net growth occurred over the course of the experiment. A value of -40 indicates 40% of cells at the beginning of the experiment died by the end of the experiment. A value of -100 means all cells are dead at the end of the experiment.
NCI-60 Human Tumor Cell Lines Screen was performed using the standard one-dose NCI protocol, which is described in more detail at https://dtp.cancer.gov/discovery_development/nci-60/default.htm.
Compounds with GIPRCNT values below 10 were considered active. Activity score was based on GIPRCNT using the following formula: […]
Score is 0 for GIPRCNT values of 100 or above, 50 for GIPRCNT values of 0, and 100 for GIPRCNT values of -100.
Consider `Cc1nc(Nc2ccccn2)sc1C1=NNC(c2ccccc2F)C1` (stereo not given), for which the growth was 61.8% (inactive). The same measure for `Cc1ccc(C(=O)Nc2cc(-n3ccnc3C)cc(C(F)(F)F)c2)cc1C#Cc1cnc2cccnn12`: -41.4% (active); for `COC(=O)c1cc(C(=O)CBr)n2c1ccc1c3ccccc3ccc12`: 54% (inactive). The same measure for `O=C(CSc1nnc(-c2ccc(-c3nc4ccccc4[nH]3)cc2)o1)Nc1ccc(Cl)cc1`: 17.1% (inactive); for `O=[N+]([O-])c1cccc(-c2nnc3c(/C=C/c4ccc(F)cc4)nc4ccccc4n23)c1`: 88.8% (inactive).

Consider `O=C(CSc1nnc(-c2ccc(-c3nc4ccc(Cl)cc4[nH]3)cc2)o1)Nc1ccc(Br)cc1`, for which the growth is -25.1% (active).

As to `Nc1nn2c(-c3cc4cc(Br)ccc4oc3=O)ccnc2c1N=Nc1ccc(Br)cc1`, the growth was 3.98% (active).

For `Cc1cccc(-c2ccccc2Oc2ccc3nnc(Cl)n3n2)c1`, the growth was 92.2% (inactive). With `COc1c(B(O)O)cc(F)cc1-c1nc2ccc3[nH]ncc3c2c2c1COCC2`, the growth is -12.1% (active).

Consider `COc1ccc2[nH]c(O)c(N=Nc3nc(-c4ccc(Br)cc4)cs3)c2c1`, for which the growth is 2.6% (active). For the compound `O=C(CSc1nc2sc3c(c2c(=O)n1-c1ccc(Cl)cc1)CCCC3)N/N=C/C=C/c1ccccc1`, the growth was 38.5% (inactive). The same measure for `Clc1ccc(-c2nc3ccc(-c4nnc(SCc5ccccc5)o4)cc3[nH]2)cc1`: 37.5% (inactive); for `Cc1cnc2ccc(Oc3ccccc3-c3ccccc3)nn12`: 94.5% (inactive); for `Cc1cc(C(NC(=O)CCCCCNc2cccc3c2C(=O)N(C2CCC(=O)CC2=O)C3=O)c2cccc(N(C)C)c2)c(O)c2ncccc12` (stereo not given): 19.4% (inactive). `Cc1nn(-c2ccccc2)c2ncn(CC(=O)N/N=C/c3ccccc3O)c(=O)c12`: the growth was 39.1% (inactive). The same measure for `COC(=O)c1c(C(=O)OC)c2ccc3c4ccccc4ccc3n2c1C(=O)C(C)Br` (stereo not given): 71.3% (inactive). The same measure for `Cc1cc(C(NC(=O)C2CC3(CC(Nc4cccc5c4C(=O)N(C4CCC(=O)NC4=O)C5=O)C3)C2)c2ccc3c(c2)OC(F)(F)O3)c(O)c2ncccc12` (stereo not given): 10.6% (inactive). The result for `O=C(Nc1nc2ccc([N+](=O)[O-])cc2s1)Nc1ccccc1F` reads -8.16% (active); that for `Clc1ccc2c(NCCNC34CC5CC(CC(C5)C3)C4)ccnc2c1`, -80.8% (active). For `COc1ccc(-c2cc(C(=O)N=Nc3c(O)[nH]c4ccc(Cl)cc34)c3ccccc3n2)cc1OC`, the growth was 95.2% (inactive). The same measure for `CCC(=O)c1cc(C(=O)OC)c2ccc3c4ccccc4ccc3n12`: 42.7% (inactive); for `COc1ccc2oc(=O)c(-c3csc(N/N=C(\C)c4cc(OC)c(OC)c(OC)c4)n3)cc2c1`: 97.8% (inactive); for `CCCn1c(NC(=O)c2cccc(C(N)=O)c2)nc2cc(CN3CCCCC3)ccc21`: 53.3% (inactive). The same measure for `C[C@@H]1[C@H]2C[C@@H](C[C@H]1NCc1nc3ccccc3n1C1CCCCCC1)C2(C)C`: 55.5% (inactive); for `N#Cc1c(NC(=O)N2CCOCC2)n(-c2ccc(OC(F)(F)F)cc2)c2cc(F)ccc12`: 88.9% (inactive). The result for `CCN(C(=O)CN1C(=O)/C(=C/c2ccco2)SC1=S)C1CCS(=O)(=O)C1` (stereo not given) reads 91.4% (inactive).

Regarding `Cc1ccc(C2CC(c3ccc(NC(=O)Nc4ccccc4)cc3)=NN2c2ccc(S(C)(=O)=O)cc2)cc1` (stereo not given), the growth was 5.74% (active).

Turning to `C=CCSc1nnc(-c2c(C)nc3sccn23)o1`, the growth was 77.9% (inactive). The result for `O=c1c(-c2nc(-c3ccccc3)c(-c3ccccc3)[nH]2)coc2ccc(F)cc12` reads 64.9% (inactive); that for `COc1ccc(Nc2nnc(-c3c[nH]c4ccccc34)o2)cc1`, 72.9% (inactive); that for `Nc1cc(-c2c[nH]c3ccc(Cl)cc23)nc2cc(-c3c[nH]c4ccccc34)nn12`, -19.1% (active). The result for `CN(C)c1ccc(/C=C/c2n(Cc3ccc4ccccc4c3)c3ccccc3[n+]2Cc2ccc3ccccc3c2)cc1` reads -95.9% (active); that for `S=C(Nc1ccc(OCc2nc3ccc(Cl)cc3[nH]2)cc1)NC1CCCCC1`, -5.65% (active); that for `Cc1cc(C2(c3cc(C)c(OCC(O)CNc4c(C)n(C)n(-c5ccccc5)c4=O)cc3C(C)C)OC(=O)c3ccccc32)c(C(C)C)cc1OCC(O)CNc1c(C)n(C)n(-c2ccccc2)c1=O` (stereo not given), 21.9% (inactive). The result for `C[C@H]1[C@@H](CC(=O)N[C@@H](Cc2coc3ccccc23)B(O)O)O[C@@H]2OC3(C)CC[C@H]4[C@H](C)CC[C@@H]1[C@@]24O3` reads 15.5% (inactive); that for `O=C(CCl)Nc1ccc(C(=O)/C=C/c2cc3ccccc3nc2Cl)cc1`, -43.5% (active) and 11.1% (inactive).

Take `CCCCNc1ccc2c3c(cccc13)C(=O)N(c1cccc(-c3nn(-c4ccccc4)cc3-c3nc4ccccc4s3)c1)C2=O`: the growth is 82.2% (inactive).

Take `ClC(Cn1ncc2c(Nc3cccc(Br)c3)nc(SCCN3CCOCC3)nc21)c1ccc(Br)cc1` (stereo not given): the growth is -28% (active). For `COc1ccc(-c2cc(-c3ccccc3)c(C#N)c(=O)[nH]2)cc1S(N)(=O)=O`, the growth is 96.4% (inactive). As to `COc1cc(CNC(=O)C[C@H](C)CCC=C(C)C)ccc1OCc1cn(-c2ccc(Cl)c(Cl)c2)nn1`, the growth is 64% (inactive).
